Assay [1] can be described thus: NCI Yeast Anticancer Drug Screen. Data for the rad50 strain (AID 155).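 Note: 0% = growth of vehicle-only cultures of the same strain.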 The settings on record: S. cerevisiae rad50 strain growth inhibition, stronger effect = higher value. An outline of the steps:
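Yeast carrying a defined DNA repair defect were exposed to test compounds, and growth was compared with vehicle-treated controls to give percent inhibition.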

Assay [2] can be described thus: NCI Yeast Anticancer Drug Screen. Data for the mec2-1 strain (AID 157). The following applies: S. cerevisiae mec2-1 strain, stronger effect = higher value. An outline of the steps:
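Growth inhibition is read against vehicle-treated controls after compound exposure of the mec2-1 yeast strain, which is defective in DNA damage repair or cell cycle control.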

The nature of assay [3]: NCI Yeast Anticancer Drug Screen. Data for the sgs1 mgt1 strain (AID 161).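 Note: 0% = growth of cultures given vehicle only.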 The settings on record: S. cerevisiae sgs1 mgt1 strain, stronger effect = higher value. The procedure, abridged: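 Growth of a repair-deficient yeast mutant was monitored after compound treatment and expressed as inhibition relative to vehicle-treated cultures.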
A short description of assay [4]: NCI Yeast Anticancer Drug Screen. Data for the cln2 rad14 strain (AID 165).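 Note: 0% = growth equal to vehicle treated cultures.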 The following applies: S. cerevisiae cln2 rad14 strain, stronger effect = higher value. An outline of the steps: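 Growth inhibition, relative to vehicle-treated controls, is the read-out. The test organism is a yeast strain with defined genetic alterations, cln2 rad14.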
Assay [5] is described as follows: NCI Yeast Anticancer Drug Screen. Data for the bub3 strain (AID 167). The settings on record: S. cerevisiae bub3 mutant strain, stronger effect = higher value. An outline of the steps: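 Compounds were applied to a genetically altered yeast strain carrying a cell-cycle control defect. Growth inhibition was scored against vehicle-treated controls.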
Assay [6] is described as follows: NCI Yeast Anticancer Drug Screen. Data for the mlh1 rad18 strain (AID 175). The settings on record: S. cerevisiae mlh1 rad18 strain growth inhibition, stronger effect = higher value. The procedure, abridged: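 Cells of a genetically altered yeast strain, deficient in DNA damage repair, were treated with compound. Their growth was then compared with that of vehicle-treated cultures to give inhibition.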

[7] abbreviates: at 5.0 µM (retest, dose inferred, filed as 0.5).
[8] abbreviates: at 50.0 µM (retest, dose inferred, filed as 5.0).

Compounds without any hit were thinned out: in the full panel of roughly 79,000, 15% have a hit. Values without a mark were called inactive. Calls of active or inactive are those of the source. Cut-off read from the data, not from the text of the source: active = growth inhibition above about 70%; inactive = the rest.

The record followed here is PubChem BioAssay (NCI).

Take `Cc1cccc2cc3ccccc3cc12`: the growth inhibition is 29% in assay [1] (setting [7]); 99% (active) in assay [1] (setting [8]); 95.3% (active) in assay [1] (at 50.0 µM); 50% in assay [2] (setting [7]); 99% (active) in assay [2] (setting [8]); 97% (active) in assay [2] (at 50.0 µM). The growth inhibition was 43% in assay [3] (setting [7]); 99% (active) in assay [3] (setting [8]); 85.9% (active) in assay [3] (at 50.0 µM); 58% in assay [4] (setting [7]); 99% (active) in assay [4] (setting [8]); 91.1% (active) in assay [4] (at 50.0 µM). Also, the growth inhibition was 68% in assay [5] (setting [7]); 99% (active) in assay [5] (setting [8]); 95.7% (active) in assay [5] (at 50.0 µM); 70% (active) in assay [6] (setting [7]); 99% (active) in assay [6] (setting [8]); 96.9% (active) in assay [6] (at 50.0 µM).

On to `O=[N+]([O-])c1ccc(C=Cc2ccc(C(F)(F)F)cc2)cc1.[C-]#[O+].[C-]#[O+].[C-]#[O+].[Cr]`, for which the growth inhibition in assay [1] (setting [7]) was 2%; in assay [1] (setting [8]) it was 67%; in assay [1] (at 50.0 µM), 29%; in assay [2] (setting [7]), 0%; in assay [2] (setting [8]), 51%; in assay [2] (at 50.0 µM), 55.8%. Moreover, the growth inhibition in assay [3] (setting [7]) is 17%; in assay [3] (setting [8]) it was 60%; in assay [3] (at 50.0 µM) it was 72.5% (active); in assay [4] (setting [7]) it was -22%; in assay [4] (setting [8]), 60%; in assay [4] (at 50.0 µM) it was 26.6%. The growth inhibition in assay [5] (setting [7]) was 0%; in assay [5] (setting [8]), 75% (active); in assay [5] (at 50.0 µM), 73.2% (active); in assay [6] (setting [7]), 12%; in assay [6] (setting [8]), 72% (active); in assay [6] (at 50.0 µM) it was 73.9% (active).

With `O=S(=O)(c1ccccc1)N1C2C3CCC(CC3)C21` (stereo unspecified), the growth inhibition in assay [1] (setting [7]) was -1%; in assay [1] (setting [8]), -4%; in assay [1] (at 50.0 µM) it was 1.2%; in assay [2] (setting [7]), -11%; in assay [2] (setting [8]) it was -16%; in assay [2] (at 50.0 µM), 2.75%. Besides, the growth inhibition was -3% in assay [3] (setting [7]); -32% in assay [3] (setting [8]); 23% in assay [3] (at 50.0 µM); -1% in assay [4] (setting [7]); 3% in assay [4] (setting [8]); 7.65% in assay [4] (at 50.0 µM). In addition, the growth inhibition in assay [5] (setting [7]) was 14%; in assay [5] (setting [8]), 96% (active); in assay [5] (at 50.0 µM), 76.6% (active); in assay [6] (setting [7]) it was -13%; in assay [6] (setting [8]) it was -5%; in assay [6] (at 50.0 µM), 1.5%.

Consider `CCC[CH2][Sn]1([CH2]CCC)[O]Cc2nc(C)ccc2[O]1`, for which the growth inhibition in assay [1] (setting [7]) was 27%; in assay [1] (setting [8]), 92% (active); in assay [1] (at 50.0 µM), 77.5% (active); in assay [2] (setting [7]) it was 29%; in assay [2] (setting [8]) it was 96% (active); in assay [2] (at 50.0 µM), 81.8% (active). The growth inhibition in assay [3] (setting [7]) was 40%; in assay [3] (setting [8]), 96% (active); in assay [3] (at 50.0 µM) it was 80% (active); in assay [4] (setting [7]) it was 15%; in assay [4] (setting [8]), 93% (active); in assay [4] (at 50.0 µM) it was 71.9% (active). Besides, the growth inhibition is 33% in assay [5] (setting [7]); 96% (active) in assay [5] (setting [8]); 83.7% (active) in assay [5] (at 50.0 µM); 40% in assay [6] (setting [7]); 96% (active) in assay [6] (setting [8]); 85.5% (active) in assay [6] (at 50.0 µM).

For the molecule `CCC[As](CCC)SC1CCC2(C)C(=CCC3C4CCC(=O)C4(C)CCC32)C1` (stereo unspecified), the growth inhibition in assay [1] (setting [7]) is 17%; in assay [1] (setting [8]), 98% (active); in assay [1] (at 50.0 µM) it was 49.5%; in assay [2] (setting [7]), 9%; in assay [2] (setting [8]), 87% (active); in assay [2] (at 50.0 µM), 3.1%. Further, the growth inhibition in assay [3] (setting [7]) is 19%; in assay [3] (setting [8]), 84% (active); in assay [3] (at 50.0 µM) it was 82% (active); in assay [4] (setting [7]) it was -3%; in assay [4] (setting [8]), 89% (active); in assay [4] (at 50.0 µM), 34.8%. For the same molecule, the growth inhibition in assay [5] (setting [7]) is 0%; in assay [5] (setting [8]), 77% (active); in assay [5] (at 50.0 µM), 17.4%; in assay [6] (setting [7]), 11%; in assay [6] (setting [8]) it was 97% (active); in assay [6] (at 50.0 µM) it was 88.5% (active).

Take `CCC[CH2][Sn]1([CH2]CCC)[O]CC(c2ccccn2)C[O]1`: the growth inhibition was 36% in assay [1] (setting [7]); 98% (active) in assay [1] (setting [8]); 87.2% (active) in assay [1] (at 50.0 µM); 28% in assay [2] (setting [7]); 98% (active) in assay [2] (setting [8]); 90.7% (active) in assay [2] (at 50.0 µM). Further, the growth inhibition in assay [3] (setting [7]) is 34%; in assay [3] (setting [8]) it was 98% (active); in assay [3] (at 50.0 µM) it was 88.2% (active); in assay [4] (setting [7]) it was 21%; in assay [4] (setting [8]), 97% (active); in assay [4] (at 50.0 µM), 89.5% (active). Also, the growth inhibition in assay [5] (setting [7]) was 37%; in assay [5] (setting [8]) it was 99% (active); in assay [5] (at 50.0 µM), 89% (active); in assay [6] (setting [7]), 44%; in assay [6] (setting [8]), 98% (active); in assay [6] (at 50.0 µM), 87.4% (active).

Turning to `COc1ccc(-c2c(C)c(C(=O)O)nc(-c3ccc4c(O)c(OC)c5c(c4n3)=NC(C)(C)N=5)c2N)c(O)c1OC`, the growth inhibition was 76% (active) in assay [1] (setting [7]); 92% (active) in assay [1] (setting [8]); 75.1% (active) in assay [1] (at 50.0 µM); 20% in assay [2] (setting [7]); 68% in assay [2] (setting [8]); 33% in assay [2] (at 50.0 µM). The growth inhibition was 39% in assay [3] (setting [7]); 60% in assay [3] (setting [8]); 41.4% in assay [3] (at 50.0 µM); 16% in assay [4] (setting [7]); 76% (active) in assay [4] (setting [8]); 47% in assay [4] (at 50.0 µM). The growth inhibition in assay [5] (setting [7]) was -1%; in assay [5] (setting [8]) it was 7%; in assay [5] (at 50.0 µM) it was 19.9%; in assay [6] (setting [7]) it was 59%; in assay [6] (setting [8]), 87% (active); in assay [6] (at 50.0 µM), 61.5%.
